# Assay outcomes deposited in PubChem BioAssay by Broad Institute.
# Tgondii IFNg = blocks Toxoplasma gondii growth in the presence of IFN-gamma; Toxoplasma gondii growth in IFN-gamma-treated host cells; active compounds read low; activity change, negative = inhibition, % (no concentration beside the values); actives 3.8% (n = 69,000); AID 1259416; in the data active = activity change below about -70%, passing the limit was not always enough;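 note: host cells are HeLa cells infected with Toxoplasma gondii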
# An asterisk follows results filed as active; i = inactive; ! = a repeat was not active. Only a selection was taken, and hits are over-represented in it overall.
SMILES,Tgondii IFNg
CC1CCCC(C)N1C(=S)NCCCN1CCOCC1 (stereo not given),-80*
CCOC(=O)c1nc(NCCOC)c2ccccc2n1,104
CN(C)C(=O)CN1CCC2(CCCN2c2nncs2)CC1,23
O=C(c1cccc(Cl)c1)N1CCc2c([nH]c3ccccc23)C1c1cccnc1 (stereo not given),-82*
CCN1c2cc(C)ccc2-n2cccc2C12CCN(C(=O)Nc1cc(Cl)c(OC)cc1OC)CC2,-47
Cc1nc2ccccc2c(=O)n1CCC(=O)NC(c1ccc(F)cc1)C(C)C (stereo not given),19
CCO[C@@H]1CCN(C(=O)C(C)C)[C@@H]2CCO[C@H]21,82
COC(=O)CN1C(=O)N(CCc2ccccc2)C2(CCN(C3Cc4ccccc4C3)CC2)C1=O,-1
O=C(CCC(=O)N1CC(=O)Nc2ccccc21)Nc1cccc(-n2cccn2)c1,1
COCCN1C(=O)N(Cc2cccc3ccccc23)C(=O)C12CCN(Cc1ccccn1)CC2,-3
CCC(C)NC(=O)C1CC(c2ccccc2Cl)=NO1 (stereo not given),36
CCCc1nc(N[C@H]2CCCCNC2=O)c2cnn(C)c2n1,-41
NS(=O)(=O)c1ccc(NC(=O)CSc2ncn(-c3ccccc3)n2)cc1,5
COCC12CCCOC1CCN(C(=O)C1=CCCC1)C2 (stereo not given),-81*
Cc1cn(-c2cc(NC(=O)c3ccc(C)c(Nc4nccc(-c5cccnc5)n4)c3)cc(C(F)(F)F)c2)cn1,-77*!
Cc1cc(C(=O)Oc2ccc(Cl)cc2)no1,0
COc1ccc(Cl)cc1S(=O)(=O)N1CCC2(CC1)Nc1ccc(C)c(C)c1-n1cccc12,16
CCc1c(C)nn(CC(=O)N2CCC3(CCCNC3)C2)c1C (stereo not given),4
C#C[C@]1(O)CCC2C3CCC4=CC(=O)CCC4C3C(=C)CC21CC (stereo not given in full),0
CCOC(=O)CNC(=O)CSc1nc(N(C)C)nc(N(C)C)n1,1
CCN1c2ccccc2C(=O)NC12CCN(C(=O)c1cc(OC)cc(OC)c1)CC2,34
Cc1ccc(-c2nc(C(=O)Nc3cc(C)on3)c3n2CCCCC3)cc1,-110*
CC[C@@H]1OC[C@@H]2CN(C(=O)CN(C)C)CC[C@H]21,9
COc1ccc(OCC(=O)NCCc2csc(-c3cccc(F)c3)n2)cc1,6
Cc1cnc(N2CC[C@@H]3CN(Cc4ccncc4)CCO[C@H]3C2)nc1,-3
SMILES,Tgondii IFNg
COc1ccc(-c2cc(C)nc(C3CCNCC3)n2)cc1,-40
COc1ccc2c(c1)NC1(CCN(C(=O)COc3cccc(C)c3)CC1)c1cccn1-2,-129*
CC(C)c1ccc(NC(=O)c2csc(Cc3c(Cl)cccc3Cl)n2)cc1,-84*
Nc1ncnc2c1c(-c1cccc(OCc3ccccc3)c1)cn2C1CC(CN2CCC2)C1 (stereo not given),-85*
CCC1(CC)NC(=O)N(CC(=O)Nc2nnc(-c3cccc(C)c3)s2)C1=O,12
CCn1c(-c2cc(NC(=O)c3cccnc3)n[nH]2)cc2cc(OC)ccc21,69
Cc1cn(C2CC(O)C(CO)O2)c(=O)[nH]c1=O (stereo not given),-7
O=C(NCCN1CCOCC1)c1nc(Nc2ccc(F)cc2)c2ccccc2n1,31
Cc1cc(C)cc(C(=O)N2CCc3c(CNc4ncccn4)nn(C)c3C2)c1,13
O=C(CN1C(=O)CCc2cc(S(=O)(=O)N3CCCC3)ccc21)NC1CCCCCCC1,2
COCC(=O)N1CCCC(C(=O)NCc2cnn(-c3ccccc3C)c2)C1 (stereo not given),2
COc1cccc(C(=O)Nc2ccc(-c3nc(-c4ccc(C)cc4)co3)cc2)c1,9
CCCc1nc(CN(CC)C(=O)c2cc(F)c(F)cc2Cl)no1,5
O=c1c2c3ccccc3[nH]c2c2cccc3c2n1CC3,-89*
COc1ccc(Cn2c(-c3ccncc3)n[nH]c2=O)cc1,-4
Cc1ccc(S(=O)(=O)N(C)C[C@@H]2Oc3cc(C#CC4CCCC4)ccc3S(=O)(=O)N([C@@H](C)CO)C[C@H]2C)cc1,-109*
CN(C(=O)c1ccc2[nH]c(=O)c(=O)[nH]c2c1)C1CCCCCC1,147
COc1ccc(CCN2CCC(Nc3nc4ccccc4n3Cc3ccc(F)cc3)CC2)cc1,-92*!
CC(C)NC(=O)N1CC[C@@H]2[C@H]1c1cc(-c3ccc(F)cc3)ccc1N(C)[C@@H]2CO,-63
COc1cc(NC(=O)c2ccc(Cl)cc2Cl)ccc1-c1cc2ccccc2oc1=O,-85*
COc1cccc(NC(=O)Nc2ccc3c(c2)C(=O)N(C)C[C@@H](OC)[C@@H](C)CN[C@@H](C)CO3)c1,-67
O=C(Cn1c(=O)cc(C(=O)N2CCOCC2)c2ccccc21)Nc1ccc(Br)cc1,15
CC1(C)NC(=O)N(Cc2ccc(NC(=O)c3cc4c(F)cccc4[nH]3)cc2)C1=O,-39
COc1ccc(CC2CN(C(=O)CCCn3cnnn3)CCO2)cc1 (stereo not given),4
Cc1ccccc1C(=O)N1CCC2(CC1)Nc1ccc(C)c(C)c1-n1cccc12,32
SMILES,Tgondii IFNg
COc1cc(OC)c(CN2CC[C@@H](N)[C@@H](OC)C2)c(C(=O)O)c1,-1
Cc1ccc(NC(=O)c2nnn(Cc3nc(-c4cccc(Cl)c4)oc3C)c2C)cc1F,77
O=c1cc(-c2ccc(O)cc2)oc2cc(O)cc(O)c12,53
CCc1ccc2oc(=O)cc(CN3CCN(Cc4nc(-c5ccc(OC)cc5)oc4C)CC3)c2c1,0
CC[C@@H](C(=O)[C@@H](C)[C@@H](O)[C@H](C)[C@@H]1O[C@@H]([C@@H](CC)C(=O)O)CC[C@@H]1C)[C@H]1O[C@]2(C=C[C@@H](O)[C@]3(CC[C@@](C)(C4CC[C@](O)(CC)[C@H](C)O4)O3)O2)[C@H](C)C[C@@H]1C (stereo not given in full),-81*
Clc1cccc(-c2nnc(-c3nc(NCc4ccco4)c4ccccc4n3)o2)c1,-69
Cn1c(=O)n(C)c2cc(NC(=O)CSc3ncc(C#N)c(N)n3)ccc21,50
Cn1c(=O)c(C(=O)Nc2cnn(Cc3cccc(F)c3)c2)nc2ccccc21,-17
OC[C@H]1O[C@@H](n2cnc3c(NC4CCCC4)nc(Cl)nc32)[C@H](O)[C@@H]1O,-70
Cc1ccc(S(=O)(=O)Nc2ccc3c(c2)C(=O)N([C@@H](C)CO)C[C@H](C)[C@H](CN(C)Cc2ccc(C(F)(F)F)cc2)O3)cc1,-57
COc1ccc(/C=C/c2nn3c(-c4ccc(OC)c(OC)c4)nnc3s2)cc1,-101*
CCOC(=O)c1csc(-c2snnc2C)n1,-16
O=C(c1n[nH]c2c1CCCC2)N1CCC(c2[nH]ncc2-c2ccccc2)CC1,-49
CCCC#Cc1ccc2c(c1)O[C@@H](CN(C)Cc1ccccn1)[C@H](C)CN([C@@H](C)CO)S2(=O)=O,-29
CC1CCCc2c1nc(N)c(C#N)c2-c1ccccc1 (stereo not given),-11
COc1ccc(CCN(C)C2CCCN(c3ccnc(N)n3)C2)cc1OC (stereo not given),-2
CN(C)C1CCN(C(=O)c2cc(-c3cnc(-c4ccccc4)nc3)cn2C)CC1,-2
COc1ccc(-c2nc(Cn3ccn4nc(-c5ccccc5)cc4c3=O)c(C)o2)c(OC)c1,i
CN(C)c1cc(NCc2cn3c(n2)CN(C(=O)C2CC2)CC3)ncn1,9
O=C1NCC[C@]12CN(CC1CCOCC1)C[C@H]2c1ccccc1,1
Clc1ccc(Sc2nc3ccccc3nc2Sc2ccc(Cl)cc2)cc1,17
CCc1nccc(-c2c(-c3ccccc3)ncn2CC2(CO)CCOCC2)n1,-83*
COc1ccc(CNC(=O)c2nnn(Cc3nc(-c4ccc(C)cc4)oc3C)c2C)cc1OC,-87*
Cc1ccc(-c2nc(Cn3nnc(C(=O)NCc4ccccc4)c3C)c(C)o2)cc1,-34
Cc1cc(C)cc(Nc2nc(-c3nnc(-c4ccccc4)o3)nc3ccccc23)c1,42
CC(C)N1CC2CCC(C1)C2C(=O)NCCc1cccs1 (stereo not given),114
CCc1ccc(Nc2nc(C(=O)NC)nc3ccccc23)cc1,-6
COc1cccc(C(=O)N2CCc3c([nH]c4ccccc34)C2c2ccc(Cl)cc2)c1 (stereo not given),-99*
